Data reported in PubChem BioAssay (EPA / NIEHS).
Active and inactive are the calls of the source. Rule for the calls: active = hit-call score of the fitted dose curve at least 0.9, where 1 is the maximum; inactive = score below 0.9.

Assays:
[1] = read-out: Vascular cell adhesion molecule 1 (VCAM1), VCAM1 (gene 7412); assay: BSK_4H_VCAM1: BioMAP Diversity Plus: 4H Assay for Vascular cell adhesion molecule 1 (VCAM1) Biomarker Activity (AID 2283033); conditions: primary human endothelial cells (HUVEC); actives raise or lower the signal
Procedure, shortened: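 Primary human umbilical vein endothelial cells were exposed to chemicals for 24 h, after which VCAM-1 was quantified by ELISA. Responses were fitted bidirectionally against DMSO as negative control and activity baseline.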

[2] = read-out: Interferon-gamma inducible Protein 10 (IP10), CXCL10 (gene 3627); assay: BSK_BE3C_IP10: BioMAP Diversity Plus: BE3C Assay for Interferon-gamma inducible Protein 10 (IP10) Biomarker Activity (AID 2283034); conditions: primary human bronchial epithelial cells; actives raise or lower the signal
Procedure, shortened: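 Human primary bronchial epithelial cells were exposed to chemicals for 24 hours, after which IP-10 levels were measured by ELISA. Data were fitted bidirectionally against DMSO, which served as the negative control and activity baseline.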

[3] = read-out: Monokine induced gamma interferon (MIG), CXCL9 (gene 4283); assay: BSK_BE3C_MIG: BioMAP Diversity Plus: BE3C Assay for Monokine induced gamma interferon (MIG) Biomarker Activity (AID 2283035); conditions: primary human bronchial epithelial cells; actives raise or lower the signal
Procedure, shortened: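 MIG level was determined by ELISA after 24 h chemical treatment of primary human bronchial epithelial cells. Values were fitted bidirectionally with DMSO as the negative control and activity baseline.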

[4] = read-out: Transforming growth factor beta 1 (TGFb1), TGFB1 (gene 7040); assay: BSK_BE3C_TGFb1: BioMAP Diversity Plus: BE3C Assay for Transforming growth factor beta 1 (TGFb1) Biomarker Activity (AID 2283036); conditions: primary human bronchial epithelial cells; actives raise or lower the signal
Procedure, shortened: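 Human primary bronchial epithelial cells (BE3C system) were dosed with chemical and TGF-b1 levels measured by ELISA at 24 h. Activity was fitted bidirectionally relative to DMSO negative control as baseline.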

[5] = read-out: Plasminogen activator inhibitor-1 (PAI1), SERPINE1 (gene 5054); assay: BSK_BE3C_PAI1: BioMAP Diversity Plus: BE3C Assay for Plasminogen activator inhibitor-1 (PAI1) Biomarker Activity (AID 2283037); conditions: primary human bronchial epithelial cells; actives raise or lower the signal
Procedure, shortened: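 Human primary bronchial epithelial cells were exposed to chemical for 24 h, then PAI-1 was quantified by ELISA. Activity was fitted bidirectionally relative to the DMSO negative control baseline.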

[6] = read-out: urokinase plasminogen activator (uPA), PLAU (gene 5328); assay: BSK_BE3C_uPA: BioMAP Diversity Plus: BE3C Assay for urokinase plasminogen activator (uPA) Biomarker Activity (AID 2283038); conditions: primary human bronchial epithelial cells; actives raise or lower the signal
Procedure, shortened: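 Using confluent primary human lung bronchial epithelial cultures, we dosed chemicals, waited 24 h, then ran a uPA ELISA, fitting bidirectionally against DMSO.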

[7] = read-out: Urokinase-type plasminogen activator receptor (uPAR), PLAUR (gene 5329); assay: BSK_BE3C_uPAR: BioMAP Diversity Plus: BE3C Assay for Urokinase-type plasminogen activator receptor (uPAR) Biomarker Activity (AID 2283039); conditions: primary human bronchial epithelial cells; actives raise or lower the signal
Procedure, shortened: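 Primary human bronchial epithelial cells were dosed with chemical and harvested 24 h later; uPAR was quantified by ELISA. Activity was fitted bidirectionally against DMSO as negative control and baseline.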

[8] = read-out: Interleukin-6 (IL6), IL6 (gene 3569); assay: BSK_CASM3C_IL6: BioMAP Diversity Plus: CASM3C Assay for Interleukin-6 (IL6) Biomarker Activity for (AID 2283040); conditions: primary human coronary artery smooth muscle cells; actives raise or lower the signal
[9] = read-out: Tissue plasminogen activator (tPA), PLAT (gene 5327); assay: BSK_BE3C_tPA: BioMAP Diversity Plus: BE3C Assay for Tissue plasminogen activator (tPA) Biomarker Activity (AID 2283041); conditions: primary human bronchial epithelial cells; actives raise or lower the signal
Procedure, shortened: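 Human primary bronchial epithelial cells were dosed with chemical and tPA biomarker levels measured by ELISA 24 hours later. Activity was fitted bidirectionally against DMSO as negative control and baseline.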

[10] = read-out: Interleukin-8 (IL8), CXCL8 (gene 3576); assay: BSK_CASM3C_IL8: BioMAP Diversity Plus: CASM3C Assay for Interleukin-8 (IL8) Biomarker Activity (AID 2283042); conditions: primary human coronary artery smooth muscle cells; actives raise or lower the signal;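 note: IL-8 protein level quantified by ELISA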

Measured: AC50

CC(C)CCCCCCOC(=O)c1ccc(C(=O)OCCCCCCC(C)C)c(C(=O)OCCCCCCC(C)C)c1
inactive: all assays above

CNCc1ccc(NC(=O)c2c[nH]c3c2C(=O)CCC3)cc1
inactive: all assays above

O=C(O)c1cccc(N(Cc2cccnc2)c2ccc(OC(F)F)c(OC(F)F)c2)c1
active: [2] 32.8 µM | [5] 31.3 µM
inactive: all other assays above

O=C(O)c1cc(N=Nc2ccc(S(=O)(=O)Nc3ccccn3)cc2)ccc1O
inactive: all assays above

CC(C)=CCC/C(C)=C/CO
inactive: all assays above

CCc1cc(SCc2sc(-c3ccc(C(F)(F)F)cc3)nc2CN2CCN(c3ccc(OC)cc3)CC2)ccc1OCC(=O)O
active: [1] 10 µM | [2] 3.2 µM | [3] 5.52 µM | [4] 5.17 µM | [5] 3.07 µM | [6] 5.31 µM | [7] 5.38 µM | [8] 20 µM | [9] 5.23 µM | [10] 34.1 µM

O=C(O)CCN(C1(C(=O)NO)CCCC1)S(=O)(=O)c1ccc(Oc2ccc(F)cc2)cc1
inactive: all assays above

CC(C)=CCC/C(C)=C\CO
inactive: all assays above

CC(=O)OCCC(C)C
inactive: all assays above

On1ccccc1=S
inactive: [10]
active: [1] 14.8 µM | [2] 3.8 µM | [3] 5.25 µM | [4] 5.47 µM | [5] 3.45 µM | [6] 5.4 µM | [7] 9.61 µM | [8] 32.2 µM | [9] 3.55 µM

CC(C)CCCCCCCOC(=O)CCCCC(=O)OCCCCCCCC(C)C
inactive: all assays above

Oc1ccc2c(c1)-c1ccccc1C2
inactive: all assays above

O=P(OC(CCl)CCl)(OC(CCl)CCl)OC(CCl)CCl
inactive: all assays above

COc1ccc(/C=C/S(=O)(=O)NC(=O)c2ccc(C)cc2Cl)cc1
inactive: all assays above

O=C(CCCCCCCCc1cccnc1)N1CCC(C=C(c2ccccc2)c2ccccc2)CC1
inactive: [8]
active: [1] 12.7 µM | [2] 24.5 µM | [3] 27.9 µM | [4] 23.7 µM | [5] 19.3 µM | [6] 24.7 µM | [7] 17.9 µM | [9] 19.5 µM | [10] 38.3 µM

CCC(C)(C)C(=O)O[C@H]1C[C@@H](C)C=C2C=C[C@H](C)[C@H](CC[C@@H]3C[C@@H](O)CC(=O)O3)[C@H]21
active: [1] 29.9 µM | [2] 34.1 µM | [3] 36.7 µM | [4] 27.1 µM | [5] 31.9 µM | [7] 32.5 µM | [9] 5.4 µM | [10] 34.2 µM
inactive: [8]

CCCC(=O)OCC
inactive: all assays above

CCOCCOCCOCCO
inactive: all assays above

COC(=O)c1c(Cl)c(Cl)c(C(=O)OC)c(Cl)c1Cl
inactive: all assays above

CNS(=O)(=O)c1cc(C(=O)N2CCC(CCN3C4CCC3CC(n3c(C)nc5ccccc53)C4)(c3cccc(F)c3)CC2)c(Cl)cc1F (stereo not given)
active: [8] 5.62 µM
inactive: all other assays above

C=CC(=C)CCC=C(C)C
inactive: all assays above

COC(=O)CC(=O)OC
inactive: all assays above

COCCOc1cc2cc(C(=O)NC3CCN(C(C)C)CC3)n(CC(=O)Nc3ccc(Cl)cn3)c2cn1
inactive: all assays above

Cn1c(=O)c2c(ncn2C)n(C)c1=O
inactive: all assays above

CC[C@H]1CC[C@H](NCc2cc3c(cc2OC)[C@H]2C[C@H]2C(=O)N3C)[C@H](c2ccccc2)N1
inactive: all assays above

Cc1[nH]cnc1C[C@H]1CCc2c(C)c3ccccc3n2C1=O
active: [1] 28.9 µM | [7] 24.1 µM
inactive: all other assays above

C[C@](N)(Cc1ccc(O)c(O)c1)C(=O)O
inactive: all assays above

CC(C)CC(C)(O)C#CC(C)(O)CC(C)C (stereo not given)
inactive: all assays above

CCCCCCCCCCCCCCCO
active: [1] 37.5 µM
inactive: all other assays above

CC[C@H](C)C(=O)O[C@H]1C[C@@H](C)C=C2C=C[C@H](C)[C@H](CC[C@@H]3C[C@@H](O)CC(=O)O3)[C@H]21
inactive: [8] | [10]
active: [2] 36.3 µM | [3] 36.1 µM | [4] 34 µM | [5] 28.8 µM | [6] 32.1 µM | [7] 30.9 µM | [9] 25.6 µM

C=CCCCCCCCCC(=O)O
inactive: all assays above

COc1ccc2sc(C(=O)Nc3nnn[nH]3)c(OC(C)C)c2c1
inactive: [1] | [3] | [7]
active: [2] 19.9 µM | [4] 9.17 µM | [5] 12.9 µM | [6] 8.38 µM | [9] 13.9 µM | [10] 29.4 µM

CCCCCCc1ccc(O)cc1O
active: [1] 31.8 µM | [2] 32.2 µM | [3] 30.9 µM | [4] 24.6 µM | [5] 31.6 µM | [6] 31.4 µM | [7] 34.1 µM | [9] 13.2 µM
inactive: [8] | [10]

CN(C)c1ccc(Cc2ccc(N(C)C)cc2)cc1
active: [2] 28.8 µM
inactive: all other assays above

CC(O)CN(CCN(CC(C)O)CC(C)O)CC(C)O (stereo not given)
inactive: all assays above

COCCOCCOCCOC
inactive: all assays above

CCCN(C1CCN(C(=O)C2CCNCC2)CC1)[C@@H]1CCc2ccc(OC)cc2C1
inactive: all assays above

CC(C)c1cccc(C(C)C)c1N1C(=O)c2ccc(O)cc2C1=O
inactive: [6] | [8] | [10]
active: [1] 29.4 µM | [2] 19.5 µM | [3] 26.3 µM | [5] 9.07 µM | [9] 27.2 µM

CCOC(=O)c1ccc(C2CCC(NC[C@H](O)COc3ccc(O)c(NS(C)(=O)=O)c3)CC2)cc1 (stereo not given in full)
active: [6] 14.9 µM
inactive: all other assays above

Fc1ccccc1[C@@H](F)COC1CCC(Nc2ncnc3[nH]ncc23)CC1 (stereo not given in full)
inactive: all assays above

CCOC(=O)COc1ccc2c(c1)CC(NCC(O)c1cccc(Cl)c1)CC2 (stereo not given)
active: [1] 30 µM | [2] 30.3 µM | [4] 29 µM | [6] 31.2 µM
inactive: all other assays above

O=C1CCCCCN1
inactive: all assays above

CCCCC(CC)COC(=O)c1ccc(C(=O)OCC(CC)CCCC)cc1 (stereo not given)
inactive: all assays above

CCOc1cccc(-n2cc(C(=O)N3CCN(c4cc(C(=O)O)c5ccccc5c4)CC3)nc2-c2ccc(C)cc2)c1
inactive: [10]
active: [1] 29.9 µM | [2] 15 µM | [3] 32.6 µM | [4] 27.4 µM | [5] 19.2 µM | [6] 16.8 µM | [7] 15.7 µM | [8] 30.3 µM | [9] 9.89 µM
